Several values for one entry are separate records, joined by “and”; a condition that tells them apart may be missing. Identical values can stand only once. Inconclusive results are not listed. Some structures have more than one record in an assay (separate samples or runs), and their calls can disagree. Activity calls are given as the source filed them. Rule for the calls: active = hit-call score of the fitted dose curve at least 0.9, where 1 is the maximum; inconclusive = response in the unintended direction; inactive = score below 0.9.
Test: CCTE_Shafer_MEA_dev_active_electrodes_number: CCTE's Neural Network Formation Assay for Number of Active Electrodes, Shafer Lab (AID 2284040);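 for AC50: potency for loss of active electrodes versus DMSO so lower counts are hits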
Protocol: CCTE_Shafer_MEA_dev assay is conducted using Axion Biosystems 48 well microelectrode array (MEA) plates and Maestro recording system. Each well of the MEA plate contains a grid of 16 microelectrodes embedded in the culture surface. Electrically active cells, such as neurons, can be cultured over the electrodes, and electrical activity in these cells can be recorded extracellularly. The spontaneous firing of neurons is captured from each electrode on a microsecond timescale providing both temporally and spatially precise data. […] The CCTE_Shafer_MEA_dev assay uses primary cultures of rat cortical neurons. Recordings are made on days post-plating 5, 7, 9 and 12. As these cultures mature over time, neural networks develop functional activity and form cohesive networks in which electrical activity can be highly coordinated. CCTE_Shafer_MEA_dev_active_electrodes_number is 1 of 19 assay components of the CCTE_Shafer_MEA_dev assay. It measures the number of electrodes in a well with a mean firing rate of at least 5 spikes (action potential firings) per minute during a recording in a microelectrode array (MEA) using Axion Biosystems Maestro 768 channel amplifier with the AxIS adaptive spike detector. To collapse across multiple recordings made on days post-plating 5, 7, 9 and 12, the trapezoidal area-under-the-curve of the component is calculated.Data from the assay component CCTE_Shafer_MEA_dev_active_electrodes_number was analyzed into 1 assay endpoint. This assay endpoint, CCTE_Shafer_MEA_dev_active_electrodes_number, was analyzed in the negative analysis fitting direction relative to DMSO as the negative control and baseline of activity. Using a type of functional reporter, gain or loss-of-signal activity can be used to understand electrical activity.
On the day prior to culture, each well was coated thoroughly with 150 uL of 0.05% polyethyleneimine (PEI, Sigma Cat P3143) in 50 mM HEPES (Sigma Cat H7523) at a pH of 8. The plate was incubated at 37C for one hour. PEI was rinsed out with 500 uL of sterile water three times. Plates were stored at 4C until the day of culture. This culture was plated at a seeding density of 1.5 x 10^5 cells/well on a 48-well MEA plate, prepared as described above. Cells were administered via a 25 uL media/laminin ([…]; Sigma Cat L2020-1MG) drop directly onto the microelectrode array, as adding the cells with the laminin results in better attachment than pre-coating with laminin. After 2 hours, an additional 475 uL of cortical media was added and the cells returned to the incubator. Exposure starts at day 0 of plating and is continued over twelve days of network development until the experiment is terminated. Cells are fed with fresh medium on DIV 5 and 9, following the recordings on those days. The entire volume of media in the well is exchanged and any vehicle or compound treatment is renewed. Complete details are found in OP-NHEERL/ISTD/SBB/TJS/2015-03-r0 (available on request, email shafer.tim@epa.gov). Measurement of the electrical activity is non-invasive, and recordings can be made from the same plate over multiple different days of the culture. In cortical neurons, this allows for the measurement of extracellular action potentials over the period during which networks form in the MEA plate.
In the case of CCOP(=S)(OCC)Oc1ccc([N+](=O)[O-])cc1, the outcome is reported as “inactive”.
For CCCCSP(=O)(SCCCC)SCCCC, the AC50 was 34.3 µM (active) and 15.2 µM (active).
With C[Si](Cn1cncn1)(c1ccc(F)cc1)c1ccc(F)cc1 the AC50 was 4.26 µM (active).
In the case of CC(C)N(C(=O)SCC(Cl)=C(Cl)Cl)C(C)C, the AC50 is reported as 27 µM (active).
With CCOP(=O)(NC(C)C)Oc1ccc(SC)c(C)c1 (configuration not stated) the outcome was “inactive” and the AC50 was 33.4 µM (active).
For CC(C)[C@H](C(=O)O[C@H](C#N)c1cccc(Oc2ccccc2)c1)c1ccc(Cl)cc1, the AC50 was 14.6 µM (active).
In the case of CON=C(C(=O)OC)c1ccccc1CON=C(C)c1cccc(C(F)(F)F)c1, the AC50 is reported as 775 nM (active) and 838 nM (active).
For COP(=O)(OC)OC(Br)C(Cl)(Cl)Br (configuration not stated), the AC50 was 7.62 µM (active) and 14.8 µM (active).
In the case of C=C(C)[C@H]1Cc2c(ccc3c2O[C@@H]2COc4cc(OC)c(OC)cc4[C@@H]2C3=O)O1, the AC50 is reported as 25.2 nM (active) and 14.1 nM (active).
With CC(Oc1cccc(Cl)c1)C(=O)O (configuration not stated) the outcome was “inactive”.
For COP(=O)(NC(C)=O)SC (configuration not stated), the outcome was “inactive”.
In the case of CCOP(=S)(Oc1cnc(C(C)(C)C)nc1)OC(C)C (configuration not stated), the AC50 is reported as 93.2 µM (active) and 14.9 µM (active).
With C#CCC1=C(C)C(OC(=O)C2C(C=C(C)C)C2(C)C)CC1=O (configuration not stated) the outcome was “inactive”.
With CN(C)[C@@H]1C(=O)C(C(N)=O)=C(O)[C@@]2(O)C(=O)C3=C(O)c4c(O)cccc4[C@@](C)(O)[C@H]3[C@H](O)[C@@H]12 the AC50 was 50 µM (active).
With CC[C@H](C)[C@H]1O[C@]2(C=C[C@@H]1C)C[C@@H]1C[C@@H](C/C=C(\C)[C@@H](O[C@H]3C[C@H](OC)[C@@H](O[C@H]4C[C@H](OC)[C@@H](NC)[C@H](C)O4)[C@H](C)O3)[C@@H](C)/C=C/C=C3\CO[C@@H]4[C@H](O)C(C)=C[C@@H](C(=O)O1)[C@]34O)O2 the AC50 was 55 nM (active) and 4.37 nM (active).
In the case of CC(C)=CC1C(C(=O)OCN2C(=O)C3=C(CCCC3)C2=O)C1(C)C (configuration not stated), the outcome is reported as “inactive”.
With COP(=O)(OC)C(O)C(Cl)(Cl)Cl (configuration not stated) the AC50 was 11.6 µM (active).
With CCOP(=S)(OCC)Oc1cc(C)nc(C(C)C)n1 the AC50 was 75.9 µM (active).
In the case of CCOP(=O)(SC(C)CC)N1CCSC1=O (configuration not stated), the outcome is reported as “inactive”.
In the case of CCCSP(=O)(OCC)Oc1ccc(Br)cc1Cl (configuration not stated), the outcome is reported as “inactive”.
With O=[N+]([O-])c1cc(C(F)(F)F)c(Cl)c([N+](=O)[O-])c1Nc1ncc(C(F)(F)F)cc1Cl the AC50 was 0.905 µM (active).
In the case of CCOP(=S)(OCC)Oc1ccc2c(C)c(Cl)c(=O)oc2c1, the AC50 is reported as 65.8 µM (active).
In the case of CCOP(=S)(OCC)OC(Cl)C(Cl)(Cl)Cl (configuration not stated), the AC50 is reported as 50 µM (active) and 22.9 µM (active).
For C[N+]1(C)CCCCC1, the AC50 was 15 µM (active).
With CC(=NC#N)N(C)Cc1ccc(Cl)nc1 the outcome was “inactive”.
For S=C1NCCN1, the AC50 was 3.82 µM (active).
With CCOP(=O)(OCC)Oc1cc(C)nc(C(C)C)n1 the outcome was “inactive”.
With CN1COCN(Cc2cnc(Cl)s2)C1=N[N+](=O)[O-] the outcome was “inactive”.
In the case of CCOP(=S)(OCC)SCCSCC, the outcome is reported as “inactive”.
With CCCSP(=O)(OCC)SCCC the AC50 was 27.9 µM (active) and 50.5 µM (active).
With CSC1=N[C@@](C)(c2ccccc2)C(=O)N1Nc1ccccc1 the outcome was “inactive”.
